From PubChem BioAssay (NCI)
About 79,000 compounds went through this panel and 15% of them were active in at least one assay; those are over-represented in the sample as a whole. Active and inactive are the calls of the source. Rule as the data show it: active = growth inhibition above about 70%; inactive = the rest. Where a SMILES comes first, the peptide text is derived from it. The star is where a group is joined. Cbz = O=C(OCc1ccccc1)*

How the values were obtained:
[1] = NCI Yeast Anticancer Drug Screen. Data for the rad50 strain (AID 155);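 also: 0% = growth of vehicle-only cultures of the same strain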; settings: S. cerevisiae rad50 strain growth inhibition; at 50.0 µM; active compounds read high
Summary of the method: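 Compounds were tested on a yeast strain with an engineered DNA damage repair alteration; the reported value is growth inhibition normalised to vehicle treatment.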

[2] = NCI Yeast Anticancer Drug Screen. Data for the mec2-1 strain (AID 157); settings: S. cerevisiae mec2-1 strain, at 50.0 µM, active compounds read high
Summary of the method: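 Yeast mec2-1 mutant treated with compound. Readout: growth inhibition vs vehicle controls.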

[3] = NCI Yeast Anticancer Drug Screen. Data for the sgs1 mgt1 strain (AID 161);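 also: 0% = growth of cultures given vehicle only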; settings: S. cerevisiae sgs1 mgt1 strain, at 50.0 µM, active compounds read high
Summary of the method: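 Genetically altered yeast, compound exposure, growth inhibition relative to vehicle.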

[4] = NCI Yeast Anticancer Drug Screen. Data for the cln2 rad14 strain (AID 165);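 also: 0% = growth equal to vehicle treated cultures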; settings: S. cerevisiae cln2 rad14 strain, at 50.0 µM, active compounds read high
Summary of the method: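 cln2 rad14 yeast strain; compound exposure; growth inhibition read vs vehicle controls.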

[5] = NCI Yeast Anticancer Drug Screen. Data for the bub3 strain (AID 167); settings: S. cerevisiae bub3 mutant strain, at 50.0 µM, active compounds read high
Summary of the method: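 Growth of a checkpoint-deficient yeast mutant is measured after compound exposure. Values represent inhibition relative to vehicle.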

[6] = NCI Yeast Anticancer Drug Screen. Data for the mlh1 rad18 strain (AID 175); settings: S. cerevisiae mlh1 rad18 strain growth inhibition; at 50.0 µM; active compounds read high
Summary of the method: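 Yeast w/ defined DNA-repair lesions; compound exposure; growth vs vehicle controls → % inhibition.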

Measured: growth inhibition

C=C1CC(C2CCC(C)(C)C2)OC1=O (stereo not given)
inactive: [1] 13.7% | [2] 8% | [3] 9.15% | [4] 17.3% | [5] 2.15% | [6] -0.8%

NS(=O)(=O)N1CN(S(N)(=O)=O)CN(S(N)(=O)=O)C1
inactive: [1] -3.4% | [2] 4.1% | [3] 2.65% | [4] -18.6% | [5] 9.75% | [6] 13.4%

COC(=O)C(=O)C1CCc2c(C(=O)OC)nc3[nH]n(-c4ccccc4)c(=O)c3c21 (stereo not given)
inactive: [1] 12.1% | [2] -14.3% | [3] 4.2% | [4] -30.2% | [5] 25.1% | [6] 0.25%

O=C(O)C(Cc1cccs1)C(=O)OCCc1ccccc1 (stereo not given)
inactive: [1] -4.95% | [2] -6.45% | [3] 1.05% | [4] -10.8% | [5] -13.7% | [6] 21.7%

CCCCOC(=O)/C=C/c1ccc(OC(C)C)cc1
inactive: [1] 3.95% | [2] -9% | [3] -9.4% | [4] -48.1% | [5] 19.9% | [6] -10.4%

CC(C)C(NC(=O)CI)C(=O)Nc1ccc(C(=O)O)c(O)c1 (stereo not given)
inactive: [1] 24.2% | [2] 20.5% | [3] 5.7% | [4] -11.6% | [5] 7.1% | [6] 24.1%

OCc1ccccc1C(c1ccc(O)cc1)c1ccc(O)cc1
inactive: [1] 26.3% | [2] -7.9% | [3] 28.9% | [4] 18% | [5] 12.7% | [6] 5.15%

CC(=O)Oc1c(C)cc2c(c1C)C(C)CN2C(C)=O (stereo not given)
inactive: [1] 3.95% | [2] -33.8% | [3] -24.6% | [4] -18.9% | [5] -22.4% | [6] -10.6%

Cc1cccc(C)c1Nc1ncnc2c1cnn2C
inactive: [1] -11.6% | [2] -12.5% | [3] -1.2% | [4] -6.55% | [5] 9.95% | [6] -13.9%

COc1cccc(Nc2sc(C(=O)c3cc4cc(Cl)ccc4o3)c(N)c2C#N)c1
inactive: [1] -11.1% | [2] -8.65% | [3] -20.6% | [4] -2.75% | [5] -3.55% | [6] -7.55%

CCC(/C=N\O)CC
inactive: [1] -12.8% | [2] 2.6% | [3] 11.4% | [4] -4.05% | [5] -3.05% | [6] 17.1%

O=c1c2c([nH]n1-c1ccccc1)-c1ccccc1CS2
inactive: [1] 40.2% | [2] 15.9% | [3] 37.8% | [4] 9.55% | [5] 40.6% | [6] 28.9%

CC(=O)OCC12CC(c3ccoc3)OC3CCC4C(=O)OC(CC1C)C4(C)C32 (stereo not given)
inactive: [1] -19.4% | [2] -29.4% | [3] -18.6% | [4] 4.3% | [5] -23.9% | [6] -22.8%

CC1(C)CC(O)(Cc2ccccc2)C(O)c2ccccc21 (stereo not given)
inactive: [1] 45.5% | [2] 32.1% | [3] 31.6% | [4] 54.5% | [5] 26.1%
active: [6] 74.2%

NC(Cc1ccc(O)c(O)c1)C(=O)OCc1ccccc1 (stereo not given)
inactive: [1] 67.6% | [2] 60.7% | [3] 68.8% | [4] 58.4% | [5] 38.5% | [6] 65.8%

COC(=O)CCc1cc(=O)oc2ccc3cc(CC(=O)OC)oc3c12
inactive: [1] 5.75% | [2] -7.65% | [3] 4.7% | [4] -6.1% | [5] -7.2% | [6] 2.15%

OC(C#Cc1ccccc1)(C#Cc1ccccc1)/C=C/c1ccccc1
inactive: [1] 17.1% | [2] -5% | [3] -5.85% | [4] -7.95% | [5] -9.15% | [6] 11.5%

CC(=O)O[C@H]1CC[C@@]2(C)[C@@H](CC[C@@H]3[C@@H]2CC(=O)[C@@]2(C)[C@H]3C[C@@H]3CC(C)=CC(=O)[C@@H]32)C1
inactive: [1] 48.2% | [2] -7.55% | [3] 28.6% | [4] -20.6% | [5] -34.9% | [6] 28%

OCCC(CO)Cc1ccc2c(c1)OCO2 (stereo not given)
inactive: [1] -26.7% | [2] 2.75% | [3] 9.3% | [4] 10.4% | [5] -14.2% | [6] -36.3%

COC(=O)C(CC(C)C)NC(=O)C(CCCN=C(N)N)NC(=O)OCc1ccccc1 (stereo not drawn) (Cbz-Arg-Leu-OMe; configuration not given here)
inactive: [1] -27.7% | [2] -17.6% | [3] -15.7% | [4] 4.15% | [5] -10.3% | [6] -12.8%
